Screening data as filed in PubChem BioAssay.
CCHFV vOTU inh: blocks the CCHF virus ovarian tumor domain protease | CCHFV vOTU protease, Pep-AMC fluorescence | inhibition, % at 11.5 µM | actives 0.55% (n = 370,000) | AID 651958; in the data active means inhibition above about 30%
GDH-TPI counter-1: inhibits GDH-TPI coupling enzymes, artifact for Mtb FBA screen; GDH-TPI coupled enzyme counterscreen, NADH absorbance; inhibition, % at 4.8 µM; actives 1.2% (n = 360,000); in the data active means inhibition above about 30%
RecA splice inh: blocks M. tuberculosis RecA intein splicing | P9WHJ3 | cell-free RecA intein splicing, fluorescence | inhibition, % (concentration not given with the values) | actives 0.75% (n = 290,000) | AID 2221; in the data active means inhibition above about 30%
Mtb FBA inh: inhibits M. tuberculosis FBA enzyme. P9WQA3. purified M. tuberculosis FBA, fluorescence read-out. inhibition, % at 1 µM. actives 2.3% (n = 360,000)
Target sequence (P9WQA3 whole entry, looked up): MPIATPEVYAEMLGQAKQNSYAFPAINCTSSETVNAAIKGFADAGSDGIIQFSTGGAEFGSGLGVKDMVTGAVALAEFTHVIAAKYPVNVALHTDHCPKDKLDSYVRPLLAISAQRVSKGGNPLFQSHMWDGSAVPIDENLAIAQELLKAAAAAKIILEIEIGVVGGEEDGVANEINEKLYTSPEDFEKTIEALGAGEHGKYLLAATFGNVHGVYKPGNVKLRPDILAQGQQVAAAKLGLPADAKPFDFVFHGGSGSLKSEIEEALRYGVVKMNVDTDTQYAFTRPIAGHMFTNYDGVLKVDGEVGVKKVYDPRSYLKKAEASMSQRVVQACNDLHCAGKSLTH
Mtb bLac sens: beta-lactam sensitization of Mtb H37Rv | M. tuberculosis H37Rv growth with meropenem, percent inhibition | actives 0.27% (n = 330,000) | inhibition, % at 25 µM; call rule not given here;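 further: growth measured after seven days incubation then overnight dye step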
Mtb FBA inh conf: Mtb FBA inhibition, confirmed; actives 78% (n = 5,600); shares compounds with Mtb FBA inh; AID 651616; purified M. tuberculosis FBA, fluorescence read-out; inhibition, % at 1 µM
GDH-TPI counter-2: counter-screen for M. tuberculosis FBA inhibitors: GDH-TPI coupled enzyme inhibition; shares compounds with Mtb FBA inh; GDH-TPI coupled enzyme counterscreen, fluorescence; inhibition, % at 1 µM; actives 81% (n = 5,600); AID 652141; in the data active means inhibition above about 10%
GDH-TPI dose: inhibits GDH-TPI coupling enzymes in dose response; actives 79% (n = 170); GDH-TPI coupled enzyme assay, fluorescence, artifact counterscreen; shares compounds with Mtb FBA inh; IC50, µM; call rule not given here
Hits are given with their value; i = inactive; ? = inconclusive; nt = not tested or not shown; + = active, no number. The list is not random: actives were taken first. Their share in the collection is about 4.2%. Unless noted, no stated cut-off is given here; in the data, active means inhibition above about 27%; inactive means the rest.

SMILES	CCHFV vOTU inh	GDH-TPI counter-1	RecA splice inh	Mtb FBA inh	Mtb bLac sens	Mtb FBA inh conf	GDH-TPI counter-2	others
O=C(COc1ccc2c(c1)C(=O)CC1(CCCCC1)O2)NCc1ccccn1	i	i	i	37.5	i	82.2	57.7
Cc1ccc2[nH]c(=O)c3cc(C(=O)N(CCCOC(C)C)Cc4ccco4)sc3c2c1	i	i	i	28.4	i	i	10.9
CCOC(=O)N1CCN(C(=O)c2ccc3nc(-c4ccccc4)c(-c4ccccc4)nc3c2)CC1	i	i	i	35	i	99	67
CCCc1cc(=O)oc2cc(C)cc(O)c12	i	i	i	i	i	nt	nt
O=C(NC1CCCCN(Cc2cccc(Cl)c2)C1=O)c1ccc(F)cc1 (stereo not given)	i	nt	nt	nt	nt	nt	nt
CCC1Cc2c(nc(N)c3c(N)nc(N4CCCCC4)c(C#N)c23)O1 (stereo not given)	i	i	i	42	i	121	110
CCOc1ccc(NC(=O)CSc2nnc(-c3n[nH]c4c3CCC4)n2N)cc1	i	nt	nt	nt	nt	nt	nt
COc1cc(C(=O)NNC(=O)/C=C/c2ccccc2)cc(OC)c1OC	i	i	nt	i	i	nt	nt
COc1cccc(-c2cc(C(C)=O)c3n(c2=O)CCC3)c1OC	i	nt	nt	nt	nt	nt	nt
CN1CCN(Cc2c(O)ccc3c(=O)c(Oc4ccccc4Cl)c(C(F)(F)F)oc23)CC1	i	i	i	i	i	nt	nt
CCOC(=O)N/N=C(C)/C=C/c1ccco1	i	i	i	i	i	nt	nt
CCOC(=O)C1=C(Cc2ccc(OC)cc2)C(=O)c2ccccc2C1=O	nt	i	nt	i	nt	nt	nt
NC(=O)C1CCN(C(=O)COc2ccc3ccc(=O)oc3c2)CC1	i	i	nt	30	i	i	i
OCCN(CCO)c1ccc2ccccc2c1	i	i	i	109.4	i	33.2	27.4
O=C(NC1CCCCN(Cc2cccc(Cl)c2)C1=O)c1c(F)cccc1F (stereo not given)	i	nt	nt	nt	nt	nt	nt
CCN(CC)C(=O)CC[C@@H]1CC[C@]2(CCCN(C(=O)C(C)(C)C)C2)O1	i	nt	nt	nt	nt	nt	nt
O=c1[nH]n2c(=O)c3c([nH]c2c1N=Nc1cccc(Cl)c1)CCCC3	i	i	i	i	i	nt	nt
COC1=Nc2ccccc2N2CCN=C12	i	nt	nt	66	nt	i	i	GDH-TPI dose=3.5
CN1OC[C@@H]2C(=O)N3CCc4c([nH]c5ccccc45)[C@@H]3C[C@@H]21	i	i	nt	37.7	nt	+	191.6
Nc1cc(Cl)ccc1C(=O)OCC(=O)NC(=O)NCc1ccccc1	i	i	i	30.1	i	62.7	48.8
NC1=NN=C(N2N=C(c3ccc(Br)cc3)CC2(O)C(F)(F)F)n2ncnc2C1 (stereo not given)	i	i	i	56	i	i	i
CCc1ccc(NC(=O)NNC(=O)c2ccc3ccccc3c2O)cc1	i	i	i	36	i	+	190
N#CCCN(C(=O)COc1ccc(F)cc1Br)c1ccccc1F	i	i	i	28	i	i	i	GDH-TPI dose=i
O=c1c(-c2ccccc2)coc2c(CN3CCCC3)c(O)ccc12	i	i	i	82	i	145	123
CCc1cc(=O)oc2cc(C)cc(OCC(=O)NCCN3CCOCC3)c12	i	i	i	61	i	52	66
SMILES	CCHFV vOTU inh	GDH-TPI counter-1	RecA splice inh	Mtb FBA inh	Mtb bLac sens	Mtb FBA inh conf	GDH-TPI counter-2	others
Cc1ccc(CNC(=O)c2ccccc2NS(C)(=O)=O)cc1	i	i	i	38	i	+	+
C=CCN1[C@H](C)COc2cccc(N3CCSCC3)c2S1(=O)=O	i	nt	nt	nt	nt	nt	nt
CCOc1ccc2oc(-c3ccccc3)c(C(N)=O)c2c1	i	i	i	68.9	i	+	198.7
COC(=O)[C@]1(C)N[C@H](c2ccc(-c3ccc(OC)cc3)cc2)[C@@H]2C(=O)N(C)C(=O)[C@@H]21	i	i	nt	i	i	nt	nt
CCCCn1nc2cc(C(=O)NCc3ccco3)ccc2c1OCC	i	i	i	27.2	i	i	i
O=C(c1ccc2nc3ccc(Cl)cc3c(=O)n2c1)N1CCOCC1	i	i	i	93	?	+	+
COc1ccc(-c2cc(C(=O)NCCCN3CCOCC3)c3cc(C(C)C)ccc3n2)cc1	i	i	i	70.2	i	+	140.8
CNC(=O)/C(C#N)=C/c1c(N2CCN(c3ccccc3)CC2)nc2c(C)cccn2c1=O	i	i	i	37	i	i	i
CCOC(=O)[C@@]12CCC3=C1N(CCC3)C(=O)[C@H](CC(=O)NCc1ccccc1)C2	i	nt	nt	nt	nt	nt	nt
COc1cccc2cc(-c3n[nH]c(=S)n3C)oc12	i	i	i	42	i	i	i
CCOC(=O)C1=C(CC)OC(N)=C(C#N)C1c1ccsc1 (stereo not given)	i	i	i	i	i	nt	nt
O=S(=O)(c1ccc2ccccc2c1)N1C=CC(C(F)(F)F)=NCC1	i	i	i	86	i	i	i
O=c1ccc2cc3c4c(c2o1)CCCN4CCC3	i	i	i	54.4	i	62.1	59.7
COc1ccc(Cn2ccc3ccc(-c4ccc5ccn(Cc6ccc(OC)cc6)c5c4)cc32)cc1	i	nt	nt	nt	nt	nt	nt
CC[C@H](CCCc1ccc(F)cc1)CN(Cc1ccc(OC)cc1)S(=O)(=O)c1ccc(C)cc1	i	nt	nt	nt	nt	nt	nt
O=C(CSc1nnc(COc2ccccc2)n1-c1ccccc1)Nc1ccc2c(c1)OCO2	i	nt	nt	nt	nt	nt	nt
C#CCCN([C@@H](CC(C)C)C(=O)OC)S(=O)(=O)c1ccc(F)cc1Br	i	nt	nt	nt	nt	nt	nt
O=C(Nc1cccc(Br)c1)OC1CC2CC1[C@H]1CCCCN1C2 (stereo not given in full)	i	nt	nt	nt	nt	nt	nt
CC(=O)NN1CCc2cc3ccc(C)cc3nc21	i	i	i	39.6	i	i	i
CC(Oc1ccc2c(-c3ccccc3)cc(=O)oc2c1)C(=O)NCC1CCC(C(=O)O)CC1 (stereo not given)	i	i	i	i	i	nt	nt
O=C(N/N=C/c1ccc(OCc2ccccc2)cc1)c1ccco1	i	i	i	i	i	nt	nt
Cc1coc2c(C)c3oc(=O)c(CCC(=O)N[C@H](C(=O)O)C(C)C)c(C)c3cc12	i	i	nt	i	nt	nt	nt
CCCOc1ccc(-c2cc(C(=O)NCC3CCCO3)c3ccccc3n2)cc1 (stereo not given)	i	i	i	28	i	177	154
COc1cccc2[nH]c(C(=O)NCC3CCCO3)cc12 (stereo not given)	i	i	i	32.3	i	125.9	97.2
Cc1ccccc1NC(=O)NNC(=O)c1ccc2ccccc2c1O	i	i	i	31	i	55	36
CC(C#N)(Nc1ccc(Cl)cc1)c1cccnc1 (stereo not given)	i	i	i	28	i	+	+
Cc1c(C)c2ccc(OC(C)C(=O)NC3CCN(Cc4ccccc4)CC3)cc2oc1=O (stereo not given)	i	i	i	84	i	i	i
